This is a sample that favours compounds with a hit; in the whole collection about 7.8% have one here.
Vaccinia mCherry: vaccinia inhibition (mCherry reporter); Potency, µM (top dose mostly 36.5 µM), without a hit: at the highest dose activity change, negative = inhibition, hits mostly inhibitors; Vaccinia virus mCherry reporter infection, fluorescence; AID 720579; 0.63% of 310,000 active; calls by dose curve; tested in A549 cells; further: potency means the concentration at half of the fitted maximal effect; nearly all actives have a fitted effect of over 35% in size
MARV entry inh: inhibitors of Marburg virus binding or cell entry | Marburg virus pseudotyped entry inhibition, cell reporter | Potency, µM (titrated, usually from 37.8 µM), for the others: top-dose activity change, negative = inhibition, most hits filed as inhibitors | 1.8% of 300,000 active | AID 540276; calls by dose curve; tested in HEK293 cells; further: potency means the concentration at half of the fitted maximal effect
LASV entry inh: blocks Lassa virus binding to or entry into cells | Potency, µM (highest dose often 37.9 µM), for inactives: at the highest dose activity change, negative = inhibition, actives largely listed as inhibitors | Lassa virus pseudotype entry inhibition, cell reporter | 1.2% of 300,000 active | AID 540256; calls by dose curve; tested in HEK293 cells; further: potency means the concentration at half of the fitted maximal effect; nearly all actives have a fitted effect of over 50% in size
HCV inhibitor: blocks hepatitis C virus | Potency, µM (highest dose often 41.8 µM), for inactives: at the highest dose activity change, negative = inhibition, hits mostly inhibitors | Huh7.5.1 HCVcc-Cre infection, luciferase reporter, 44 h | 3.4% of 340,000 active; active means well fitted inhibition curve with a large enough effect; inconclusive means small, poorly fitted or top-dose-only effect, or another doubt; inactive means no such curve, though single readings can be large or run the other way; further: potency means the concentration at half of the fitted maximal effect
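Luciferase read-out (15 sec integration) after a 15 min room-temperature substrate step quantifies HCVcc-Cre infection. Cells, 1,000 per well, had compound added 4 h post-plating, then virus at ~0.5 moi, and were cultured 44 h.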
HCMV inh: inhibitors of human cytomegalovirus | HFF cells, HCMV-luciferase reporter, 72 h; hits give low values | activity change, negative = inhibition, % at 57.5 µM | 4.5% of 410,000 active | AID 1259415; in the data active means activity change below about -60%; inconclusive means no clear call, values can overlap the other calls; inactive means above about -39%
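HFF cells seeded 16 h at 37C, treated with compounds, infected with luciferase-reporter HCMV at MOI 1 PFU/cell; luciferase read at 72 h post infection, normalized to buffer-only and Salinomycin controls.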
Vaccinia Venus: vaccinia inhibition (Venus reporter) | 0.46% of 330,000 active | Potency, µM (top dose mostly 36.5 µM), without a hit: top-dose activity change, negative = inhibition, hits mostly inhibitors | Vaccinia virus Venus reporter expression, fluorescence; calls by dose curve; tested in A549 cells; further: potency means the concentration at half of the fitted maximal effect; nearly all actives have a fitted effect of over 30% in size
The depositor's hits bear a star; i = inactive; u = inconclusive; x = no result shown; + = active, no number; ! = not active in a repeat; [ ] = remark or other dose. On the % scale 0 is the no-effect control and ±100 the full control effect.

SMILES	Vaccinia mCherry	MARV entry inh	LASV entry inh	HCV inhibitor	HCMV inh	Vaccinia Venus
Cc1ccc(C)c(N2CCN(c3nccn4nc(-c5ccc(Br)cc5)cc34)CC2)c1	-21%	19%[46.1 µM]	4%[46.1 µM]	x	2	-9%
O=[N+]([O-])c1ccc(NC(=S)NCCc2ccc(F)cc2)cc1	u	u	u	u	-98*	u
COc1ccc(OC)c(-c2nnc3n2N=C(c2ccc(OC)c(OC4CCOC4)c2)CS3)c1 (centres undefined)	x	x	x	x	-75*	x
COc1ccc(CCNC(=O)C2CC(=O)N(c3ccc(C)cc3)C2)cc1OC (centres undefined)	-3%	16%[46.1 µM]	-2%[46.1 µM]	6%	7	-13%
NC(=S)N/N=C1\CCOc2ccc(F)cc21	1.8µM*	10%[46.1 µM]	u	-6%	-2	0.89µM*
O=[N+]([O-])c1ccc(O)c(/C=N/Nc2ccc(Cl)nn2)c1	1.1µM*	0.13µM*	u	4µM*	-101*	u
CC(=O)c1ccc(NC(=O)CSc2cn(CC(=O)N(C(C)C)C(C)C)c3ccccc23)cc1	-2%	x	0%[46.1 µM]	x	-38	-8%
Cc1cc(C)c2c(c1)-c1c(ssc1=S)C(C)(C)N2C(=O)CSc1nncn1C	x	14µM*	u	13µM*	6	u
Cn1c(=O)c2c(nc(SCC(=O)c3cccs3)n2Cc2ccc(F)cc2)n(C)c1=O	-16%	-3%	u	5µM*	-29	-12%
CN(Cc1cccc(C(F)(F)F)c1)C(=O)C1CCC(=O)N(CC2CCCCC2)C1 (centres undefined)	x	x	x	-10%	-20	x
C/C=C(/C)C(=O)O[C@@H]1c2c(ccc3ccc(=O)oc23)OC(C)(C)[C@@H]1OC(=O)/C(C)=C\C	-20%	u	u	22µM*	-29	-30%
CCN(CCO)C(=O)c1cnn(-c2ncc3c(n2)-c2ccccc2CCC3)c1C1CC1	-18%	x	x	x	x	-19%
CN1CCN(C2=Nc3cc(Cl)ccc3Nc3ccccc32)CC1	-3%	13µM*!	-14%	0%[8.37 µM]	u	-16%
Cc1ccccc1NC(=O)CSc1n[nH]c(-c2ccccn2)n1	6.3µM*	u	u	u	41	-22%
O=S(=O)(c1ccc(-c2csc(=Nc3ccc(F)cc3)n2CCCCCCO)cc1)N1CCCC1	u	u	u	x	-101*	-28%
N#Cc1ccc(OCc2cn(CC(=O)c3ccc(O)cc3)nn2)cc1	x	x	1%[46.1 µM]	x	x	x
Cc1c(-c2nc(N)nc(Nc3ccc(F)cc3)n2)oc2ccccc12	x	u	-6%	10µM*	62	u
CC(C)C[C@H](N)c1cn([C@@H](CCCCN)C(=O)N2CCNCC2)nn1	0.5µM*	x	x	u	65	0.79µM*
CC(=O)N1[C@@H]2c3ccc(-c4cccnc4)c(=O)n3C[C@@H]2[C@@H](CO)[C@@H]1C(=O)NCc1ccccc1Cl	x	x	x	x	9	x
COc1ccc(-n2ncc(C(=O)N3CCc4ccccc4C3)c2C2CCN(C(=O)OC(C)(C)C)CC2)cc1	-5%	x	u	x	u	-11%
CCCOc1cccc(C(=O)N2CCCCC2CCN2CCCCC2)c1 (centres undefined)	-12%	u	-3%[46.1 µM]	x	u	-11%
O=[N+]([O-])c1cc([N+](=O)[O-])c(Oc2cc(Cl)cc(Cl)c2)cc1NN1CCCCC1	u	x	x	3%	-78*	-15%
COc1cc([N+](=O)[O-])cc(/C=N/NC(=O)c2cccnc2)c1O	x	x	x	16%	-88*	x
O=C1C[C@H](c2ccccc2)[C@@H](c2ccc(Br)cc2)O1	x	-17%[14.2 µM]	x	x	x	x
COCCN(CCOC)C(=S)Nc1ccccc1	-12%	-7%	1%[46.1 µM]	1.8µM*	-16	-17%
SMILES	Vaccinia mCherry	MARV entry inh	LASV entry inh	HCV inhibitor	HCMV inh	Vaccinia Venus
FC(F)(F)c1ccccc1CN1CCCC(N2CCN(c3ccccc3)CC2)C1 (centres undefined)	x	x	x	9%	-61*	x
COc1ccc(/C=C/C(=O)Nc2ccccc2C(F)(F)F)cc1OC	-18%	5%	u	-5%	4	-13%
COc1ccc(-c2nc(C)c(CCNC(=O)c3cccs3)s2)cc1	-3%	x	-22%[46.1 µM]	x	42	-8%
COC(=O)c1cc(C(=O)N2CCN(c3ccccc3OC)CC2)cc([N+](=O)[O-])c1	2.8µM*	u	-28%	-26%	u	-16%
Cc1ccc(Nc2nc(N)nc(CCl)n2)cc1	i	u	u	-81%	-108*	-7%
Cc1cc(Nc2ccc3c(c2)OCCO3)c2cc(Cl)ccc2n1	-27%	-26%	9%	u	-93*	-16%
O=C(O[C@H]1CC[C@@]23CCCN2C(=O)CCC[C@H]3C1)c1ccc(Br)cc1	x	x	x	x	-23	x
FC(F)(F)c1ccc(/C=N/NC(=S)NC2CCCCC2)cc1	-8%	-1%	-18%	7%	0	-13%
N/C(CCS(=O)(=O)c1ccc(Cl)cc1)=N\OC(=O)c1ccccc1C(F)(F)F	i[7.34 µM]	u	22µM*	u	-11	-20%[7.34 µM]
COc1ccc(Nc2nc(-c3cccc([N+](=O)[O-])c3)nc3ccccc23)cc1	u	15µM*	u	u	23	u
COc1ccc(OC)c(S(=O)(=O)Nc2ccc(Oc3ccccc3)cc2)c1	x	-23%	-2%	u	-64*	x
CN(C(=O)COC(=O)c1ccc2c(c1)OCCO2)c1ccccc1	-10%	u	21%	13%	-69*	-13%
COc1ccc2c(c1)CCC[C@]1(C)O[C@@H]1C(=O)c1ccccc1O2	x	x	x	x	-19	x
Cc1c(C(=O)N2CCN(c3ccc(F)cc3)CC2)sc2ncnc(N3CCN(c4ccccn4)CC3)c12	-14%	u	u	u	-81*	u
O=C(C[n+]1ccnc2ccccc21)c1ccc(Br)cc1	-9%	x	x	x	x	-2%
CCN(CC)C(=O)[C@H]1C[C@H](CC(=O)NCCCN(C)C)C(=O)N2CCc3c([nH]c4ccc(Cl)cc34)[C@]12C	i	x	x	u	-26	u
N/C(CCS(=O)(=O)c1ccc(Cl)cc1)=N\OC(=O)c1ccc(Cl)cc1	x	x	x	-23%	16	x
O=C(NC(=S)Nc1ccccc1N1CCCC1)c1ccco1	-13%	-11%[14.2 µM]	5%	-10%	-13	-1%
Cc1ccc(NC(=O)c2cccc(Oc3ccc([N+](=O)[O-])cc3)c2)c(C(=O)O)c1	x	x	x	13%	49	x
CCOC(=O)c1[nH]c2c(c1Cc1ccccc1OC)C(=O)CC(c1ccc(OC)cc1)C2 (centres undefined)	i	u	-24%[46.1 µM]	x	-35	-25%
CN(C)c1ccc(CN(C(=O)/C=C/c2ccco2)C2CCS(=O)(=O)C2)cc1 (centres undefined)	-16%	-10%	1%	u	4	-10%
